# D2 PAM-1 = D2 dopamine receptor (human) potentiation; 340,000 compounds, 0.34% hits; HEK293 T-REx D2, calcium flux, EC20 dopamine potentiation; AID 485347; P14416; potentiation, % at 10 µM;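 active = potentiation over 3 SD above the plate norm, cut at about 30% in these data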
# Target sequence (P14416 whole entry, looked up): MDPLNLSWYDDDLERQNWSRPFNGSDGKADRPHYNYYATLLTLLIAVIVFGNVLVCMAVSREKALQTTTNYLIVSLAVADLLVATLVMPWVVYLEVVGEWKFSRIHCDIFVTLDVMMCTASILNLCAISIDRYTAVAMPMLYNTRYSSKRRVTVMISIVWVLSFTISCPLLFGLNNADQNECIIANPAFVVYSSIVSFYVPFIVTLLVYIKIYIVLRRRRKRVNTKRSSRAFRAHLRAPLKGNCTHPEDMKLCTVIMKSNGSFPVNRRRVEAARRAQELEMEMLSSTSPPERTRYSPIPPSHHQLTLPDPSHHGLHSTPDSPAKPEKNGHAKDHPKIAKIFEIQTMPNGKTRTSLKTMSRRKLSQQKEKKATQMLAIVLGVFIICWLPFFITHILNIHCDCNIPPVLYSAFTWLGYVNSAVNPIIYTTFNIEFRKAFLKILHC
#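 Potentiation of an EC20 dopamine calcium response measured kinetically over 180 s, after a preceding 180 s compound-only read flagging agonists. Cells: inducible Hek293 Trex D2 line, 4000/well, cultured overnight at 30 C before dye loading.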
# D2 ag-1 = agonists of human D2 dopamine receptor; HEK293 T-REx D2 cells, calcium flux agonist mode; activation, % at 2 µM; 340,000 compounds, 0.53% hits; AID 485358;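 active = activation over 3 SD above normal in the single-dose calcium agonist read, cut at about 30% in these data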
#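 In this primary screen, compounds producing a positive calcium signal within 180 s of addition to tetracycline-induced, force-coupled HEK293 Trex D2 cells are flagged; cells are dye-loaded with a no-wash calcium kit beforehand.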
# D2 ag-2 = activates the human D2 dopamine receptor. activation, % (test concentration not listed). 360,000 compounds, 0.084% hits. DiscoveRx PathHunter D2 beta-arrestin, luminescence, 90 min; 100% = 57 uM dopamine signal. P14416. AID 624465; in the data active = activation above about 40%; inconclusive = between about 15% and that limit
#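 Agonist mode: compounds alone added to overnight-plated D2 PathHunter cells for 90 min at 37 C, with 57 uM final dopamine (EC100) defining full response. Beta-arrestin recruitment detected by chemiluminescent reagent, read after 1 h at ambient temperature.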
# D2 antagonist = antagonizes the human D2 dopamine receptor; inhibition, % at 10 µM; HEK293 TREx D2 cells, calcium flux, dopamine EC80; P14416; 340,000 compounds, 2% hits; in the data active = inhibition above about 30%; inactive = below that, where a call was filed
#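 Measurement of antagonist activity uses fluorescent calcium dye in inducible HEK293 T-REx D2 cells: 10 s baseline, compound addition with 180 s read, EC80 dopamine addition with a further 180 s read.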
# D2 PAM-2 = positive allosteric modulators of human D2 dopamine receptor | DiscoveRx D2 beta-arrestin cells, luminescence, 90 min; 100% = 57 uM dopamine signal | potentiation, % (no concentration beside the values) | 360,000 compounds, 0.23% hits | AID 624464; in the data active = potentiation above about 50%; inconclusive = mostly about 30% to 49%
#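 D2 cells co-treated with compound plus 50 nM dopamine (EC20) for 90 min at 37 deg C to detect potentiation. Beta-arrestin recruitment was read as enzyme-fragment luminescence after 1 h at ambient temperature. Full response was set by 57 uM dopamine.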
# Hits are given with their value; – = inactive; ? = inconclusive; · = not tested or not shown; ! = a repeat was not active. Shown are actives, neighbours in structure and some others; about 2.4% of the full set was active somewhere.
SMILES,D2 PAM-1,D2 ag-1,D2 ag-2,D2 antagonist,D2 PAM-2
C=C(C)Cn1c2ccc(NC(=S)NCc3ccccc3F)cc2c(=O)n1C,·,·,103,·,–
O=C(O)CC1S/C(=N\N=C2CCCCCCC2)N(c2ccccc2)C1=O (stereo unspecified),–,–,–,–,–
COc1ccc(Cl)cc1C(=O)O/N=C(\N)c1ccccn1,–,–,?,–,63!
CCOCC(=O)Nc1nc2ccc(OC)cc2s1,·,–,–,–,–
COc1ccccc1N1CCN(C(=O)c2c(C)noc2C)CC1,–,–,–,–,–
O=C(COc1ccc(Br)cc1)N1CCN(c2ccccc2)CC1,–,–,–,–,–
COc1ccc(NC(=O)CSc2ccccn2)c([N+](=O)[O-])c1,–,–,–,31,–
O=C(C1CCN(S(=O)(=O)c2ccccc2)CC1)N1CCc2ccccc21,–,98,–,–,–
COc1ccc(NC(=O)/C(C#N)=C\c2ccc(N3CCOCC3)o2)cc1,–,42,–,–,–
Cc1ccc(C)c(Nc2nc(-c3ccncc3)nc3ccccc23)c1,–,·,–,36,–
COc1ccc(C2N(C(=O)N(C)C)CCN2S(=O)(=O)c2ccc(OC)cc2)cc1 (stereo unspecified),–,–,–,37.0,–
Cc1ccc(-c2cc(C(=O)NC3CCCC3)no2)cc1,–,–,–,–,–
CC1=Nc2ccc(C)cc2/C1=C/c1c(N)n2oc(C)cc2nc1=O,–,–,–,60.6!,–
COc1ccc(CCNC(=O)COc2ccc(S(=O)(=O)NC3CCCCC3)cc2Cl)cc1,34,–,–,–,–
OC(C#CCN1CCCC1)(c1ccccc1)c1cccnc1 (stereo unspecified),–,–,–,–,–
COc1ccc(CCCNC(=O)C2(C)Cc3c(-c4cccc(C(N)=O)c4)ccnc3O2)cc1 (stereo unspecified),·,·,76.4,·,–
COc1cccc(NC(=O)CSc2nccn2C2CCCC2)c1,–,–,·,·,·
CCc1ccc(CN(Cc2ccco2)c2cnc(S(C)(=O)=O)nc2C(=O)Nc2ccc(C)c(Cl)c2)cc1,–,–,·,·,·
CC(=O)c1cc2cccc(OC3(C)CCN(Cc4ccc(-c5ccccn5)cc4)C3)c2o1 (stereo unspecified),·,·,–,·,–
CCOC(=O)C1CCN(CCC(=O)Nc2ccc(Cl)cc2)CC1,–,–,–,–,–
CC(NC(=O)Cn1cccc1C(=O)c1ccccc1)c1ccc2c(c1)OCCO2 (stereo unspecified),33.7,–,–,–,–
Cc1nc2ccc(NC(=O)COc3ccccc3)cc2s1,–,–,–,–,–
O=C(OCc1ccccc1)N1CCC2CC1c1ccc(/C=C/CCCCl)cc12 (stereo unspecified),·,·,–,·,–
O=C(CCN1C(=O)c2ccc([N+](=O)[O-])cc2C1=O)Nc1ccc(O)cc1C(=O)O,–,–,?,–,61
COc1cc2nc(CN3CCN(S(=O)(=O)c4ccc(C)c(C)c4)CC3)[nH]c(=O)c2cc1OC,32.3,–,–,–,–
SMILES,D2 PAM-1,D2 ag-1,D2 ag-2,D2 antagonist,D2 PAM-2
CC(=O)N1c2ccc(S(=O)(=O)N3CCC(C(=O)Nc4cc(C)cc(C)c4)CC3)cc2CC1C (stereo unspecified),–,–,–,70.6,–
COc1cccc(NC(=O)Cn2cnc3c(nc4n3CCCCC4)c2=O)c1,–,–,·,·,·
Cc1ccc(NC(=O)CN2C(=O)C(c3ccccc3)=NC2(C)C)cc1C,–,–,·,·,·
O=C(c1ccc(S(=O)(=O)Nc2ccccc2F)cc1)N1CCCC1,–,–,–,51,–
COc1ccc2cc(C(=O)/C=C/c3cc(OC)c(O)c(OC)c3)ccc2c1,–,–,–,–,–
O=C(O)c1ccc(N=Nc2c(O)ccc3ncccc23)cc1,–,–,–,–,–
O=c1[nH]c(O)c(/C=C2\C=Nc3ccc(Br)cc32)[nH]1,–,–,–,–,–
Cc1ccc2nc(N3C(=O)C(O)=C(C(=O)c4ccc(C)o4)C3c3ccco3)sc2c1 (stereo unspecified),–,–,–,31,–
CCn1c(=O)cc(OCC(=O)NCCCN2CCC(C)CC2)c2ccccc21,–,·,–,·,–
Cn1ccnc1SCC(=O)Nc1ccc(Br)cc1C(F)(F)F,–,–,–,–,–
CCOc1ccccc1NC(=O)c1nnn(CC(=O)Nc2ccccc2CC)c1N,–,–,·,·,·
Cc1ccc(CNC(=O)CCC(=O)n2ncc3cc(C)ccc32)cc1,–,–,–,47,–
COc1ccc2nc(NC(=O)C3CC(=O)N(c4ccccc4)C3)sc2c1 (stereo unspecified),–,–,–,31.2,–
CCOC(=O)CSC1=Nc2ccccc2C2=NC(CCC(=O)NCc3ccccc3)C(=O)N12 (stereo unspecified),–,–,·,·,·
O=C(CN(Cc1cccs1)C(=O)CNS(=O)(=O)c1ccc(F)cc1)NCC1CCCO1 (stereo unspecified),–,–,–,–,–
Cc1ccc(NC(=O)c2cnc(SCC(=O)N3CCCc4ccccc43)n(C)c2=O)cc1C,–,–,·,·,·
CCOc1cc(-c2c(C)c(C)nc(N)c2C#N)ccc1O,–,–,?,–,–
CC(C)C(=O)Nc1ccc(N2CCCC2)c(Cl)c1,–,–,–,–,–
Cc1ccc(Nc2nc3ccccc3nc2Nc2c(C)n(C)n(-c3ccccc3)c2=O)cc1,–,–,–,–,–
CCN1CCN(S(=O)(=O)c2ccc(Cl)c(C(=O)NC(C)(C)C)c2)CC1,–,–,–,30.4,–
CCCOc1ccc(CSc2nnc(CCC)n2N)cc1,–,–,–,–,–
Cc1ccc(S(=O)(=O)Nc2c(C)nc3nc(C)[nH]n3c2=O)c(C)c1,–,–,–,35.5,–
CCC(C)(C)n1nnnc1C(c1ccccn1)N1CCCCC1 (stereo unspecified),–,–,–,51.8,–
COc1ccccc1C(=O)NCc1nc2cccnc2n1Cc1ccc(F)cc1,–,–,·,·,·
Clc1ccc(CN2CCC(c3nc4ccc(Cl)cc4[nH]3)CC2)cc1,–,–,–,82,–
CCOc1ccc2oc(C(=O)NC3CCN(Cc4ccccc4)CC3)c(C)c2c1,–,–,–,–,–
CCOc1ccc(NC(=O)CC2C(=O)N(c3ccc(F)cc3)C(=O)N2CCc2sccc2C)cc1 (stereo unspecified),–,–,·,·,·
COc1cc(F)cc(C2=CC(=O)C[C@H](c3ccc(F)cc3)C2)c1,–,–,–,–,–

# High-throughput results as filed in PubChem BioAssay.
